Screening data deposited in PubChem by National Center for Advancing Translational Sciences (NCATS).
D2 ag-1: human D2 receptor agonism in beta-arrestin assay. P14416. DiscoveRx PathHunter D2 beta-arrestin, luminescence, 90 min; 100% = 57 uM dopamine signal. activation, % (concentration not given with the values). hit rate 0.084% among 360,000. AID 624465; in the data active = activation above about 40%; inconclusive = between about 15% and that limit
Target sequence (P14416 whole entry, looked up): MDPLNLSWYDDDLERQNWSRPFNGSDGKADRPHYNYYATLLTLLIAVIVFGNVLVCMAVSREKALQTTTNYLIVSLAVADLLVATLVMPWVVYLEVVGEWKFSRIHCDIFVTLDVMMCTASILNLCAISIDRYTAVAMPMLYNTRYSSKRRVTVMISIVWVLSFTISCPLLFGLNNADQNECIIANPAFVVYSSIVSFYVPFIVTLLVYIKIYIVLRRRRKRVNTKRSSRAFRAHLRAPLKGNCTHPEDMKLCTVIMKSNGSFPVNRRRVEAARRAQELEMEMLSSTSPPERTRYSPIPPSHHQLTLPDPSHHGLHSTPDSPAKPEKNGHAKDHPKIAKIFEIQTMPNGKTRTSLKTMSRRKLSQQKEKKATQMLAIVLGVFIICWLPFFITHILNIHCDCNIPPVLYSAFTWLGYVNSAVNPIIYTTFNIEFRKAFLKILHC
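DiscoveRx PathHunter D2 beta-arrestin cells (2,100/well) attached overnight, then compound-stimulated 90 min at 37 C in HBSS/10 mM HEPES/0.1% Tween-20 buffer; beta-galactosidase complementation read by luminescence after 1 h at ambient temperature. Dopamine 57 uM final (EC100) as control.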
D2 ag-2: activates the human D2 dopamine receptor; activation, % at 2 µM; HEK293 T-REx D2 cells, calcium flux agonist mode; AID 485358; hit rate 0.53% among 340,000; P14416;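 active = activation over 3 SD above normal in the single-dose calcium agonist read, cut at about 30% in these data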
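Tetracycline-induced HEK293 T-REx cells with force-coupled D2 receptor, plated overnight at 30 C, loaded with no-wash calcium dye. After a 10 s baseline, compound was pin-added and calcium flux read kinetically for 180 s; calcium rises flagged agonists.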
D2 PAM-1: positively modulates the human D2 dopamine receptor allosterically | P14416 | HEK293 T-REx D2, calcium flux, EC20 dopamine potentiation | potentiation, % at 10 µM | hit rate 0.34% among 340,000;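 active = potentiation over 3 SD above the plate norm, cut at about 30% in these data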
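Calcium flux readout, no-wash dye, 1 read/s. Inducible HEK293 Trex D2 line, overnight 30 C. Compound alone 180 s (agonist flags), then EC20 dopamine, another 180 s to score potentiation.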
D2 antag: antagonizes the human D2 dopamine receptor. P14416. HEK293 TREx D2 cells, calcium flux, dopamine EC80. inhibition, % at 10 µM. hit rate 2% among 340,000; in the data active = inhibition above about 30%; inactive = below that, where a call was filed
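Read-out: kinetic calcium fluorescence (1 cycle/s) in inducible HEK293 T-REx D2 cells after an EC80 dopamine addition that followed 180 s compound preincubation. Loss of the dopamine response indicates antagonism.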
D2 PAM-2: human D2 receptor positive allosteric modulation. potentiation, % (concentration not given with the values). DiscoveRx D2 beta-arrestin cells, luminescence, 90 min; 100% = 57 uM dopamine signal. hit rate 0.23% among 360,000; in the data active = potentiation above about 50%; inconclusive = mostly about 30% to 49%
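PathHunter beta-arrestin assay in DiscoveRx D2 cells. Compounds were added with an EC20 of dopamine (50 nM final) for 90 min at 37 deg C. Luminescence was read 1 h after detection reagent, with 57 uM dopamine as the EC100 control.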
Numbers stand for hits; n = inactive; u = inconclusive; x = no result given. Most compounds without a hit are left out; they make up all but 2.4% or so of the library.

SMILES | D2 ag-1 | D2 ag-2 | D2 PAM-1 | D2 antag | D2 PAM-2
Cc1[nH]nc2c1C(c1ccc(F)cc1)C1=C(CC(C)(C)CC1=O)N2 (configuration not stated) | n | n | 30 | n | n
COc1ccc(CNC(=O)c2cc(-c3ccco3)on2)cc1 | n | n | n | n | n
CCn1c(CN2CCCCC2)nc2cc(NC(=O)COc3ccc(C(C)(C)C)cc3)ccc21 | x | n | n | x | x
CCOC(=O)c1ccc(N(C(=O)c2ccco2)C(C(=O)NC2CCCC2)c2ccncc2)cc1 (configuration not stated) | n | n | n | 36 | n
C=CCn1c(CNC(=O)c2ccccc2F)nnc1SCc1nc2ccccc2c(=O)[nH]1 | n | x | 38 | x | n
CCCc1[nH]nc2c1C1(CCN(C(=O)OCc3ccccc3)CC1)C(C#N)=C(N)O2 | n | n | n | n | n
CC1CCCN(C2=C(Cl)C(=O)N(c3cccc(Cl)c3)C2=O)C1 (configuration not stated) | n | n | n | 44 | n
CCCc1cc(C(=O)Nc2cccc(Cl)c2)no1 | n | n | n | 33 | n
Cc1ccc2[nH]c3c(N4CCN(Cc5ccc6c(c5)OCO6)CC4)ncnc3c2c1 | x | x | n | x | x
O=C(NCCc1ccccc1Cl)C1CCN(c2nc3ccccc3nc2C(F)(F)F)CC1 | x | n | n | x | x
Cc1cc(N2CCCC2)ccc1/C=C1\NC(=S)N(C)C1=O | n | 36 | n | n | n
FC(F)Sc1ccc(NC(=S)NCC2CCCCC2)cc1 | n | n | n | 32 | n
CCCn1c2ccccc2c2cnn(CC(=O)NCc3ccc(OC)cc3)c(=O)c21 | x | n | n | x | x
CCOc1ccc(S(=O)(=O)N(C)CC(=O)NCc2ccco2)cc1 | n | n | x | n | n
CCc1ccc(NC(=O)N(Cc2cccnc2)Cc2ccco2)cc1 | n | n | 32 | n | n
CCc1ccccc1NC(=O)c1noc2c1CC(C(C)(C)C)CC2 (configuration not stated) | x | n | n | x | x
O=C1c2cccnc2C(Nc2ccc(S(=O)(=O)N3CCCCC3)cc2)N1Cc1ccccc1 (configuration not stated) | n | n | 33 | n | n
Cc1ccc(CNC(=O)C2CCN(c3nc4ccccc4n(C)c3=O)CC2)cc1 | x | n | n | x | x
COc1ccccc1CN1CC(C(=O)NCCN(C)CCc2ccccc2)CCC1=O (configuration not stated) | n | 46 | n | n | n
COc1cc(C(=O)O/N=C2/C=CC(=O)C(C)=C2C)cc(OC)c1OC | u | n | n | n | 72.0
O=C(NCC(c1ccco1)N1CCCC1)c1cc2ccccc2s1 (configuration not stated) | n | n | n | 35 | n
OC(CCN1CCCCC1)(c1ccccc1)C1CCCCC1 (configuration not stated) | n | n | n | 46 | n
Cc1ccc2nc(COc3ccccc3NC(=O)c3ccccc3F)cc(=O)n2c1 | x | n | n | x | x
CC(C)(C)c1cc(C(=O)NNC(=O)Nc2cccc(Cl)c2)n(Cc2ccccc2)n1 | n | n | n | 50 | n
CC1CCN(C(=O)CSc2nc3ccccc3[nH]2)CC1 | n | n | n | n | n
SMILES | D2 ag-1 | D2 ag-2 | D2 PAM-1 | D2 antag | D2 PAM-2
CCC(C)NC(=O)C1CCN(C(=O)c2ccccc2)CC1 (configuration not stated) | n | n | n | n | n
Cc1c(Cl)cccc1NC(=O)c1ccc(NC(=O)N2CCSc3ncccc32)cc1 | x | n | n | x | x
OC(CNCC1COc2ccccc2O1)COc1ccc(Cl)cc1 (configuration not stated) | n | 33 | n | 104 | n
Cc1ccsc1CCN1C(=O)N(c2ccc(F)cc2)C(=O)C1CC(=O)Nc1ccccc1 (configuration not stated) | x | n | n | x | x
COc1ccc(-c2cn3c(n2)sc2cc(C(=O)NCCCN4CCCCCC4)ccc23)cc1 | x | n | n | x | x
CCOCCCNC(=O)Cc1ccc(F)cc1 | x | n | n | n | x
O=C(Cn1nc(-c2ccccc2)c2cnc3ccccc3c21)Nc1ccccc1 | x | n | n | x | x
CCn1cc(CN2CCC(n3nccc3NC(=O)c3ccccc3OC)CC2)cn1 | n | n | n | n | n
CCOc1ccc(NC(=O)CC2C(=O)N(c3cccc(C)c3)C(=O)N2Cc2cccs2)cc1 (configuration not stated) | x | x | n | x | x
Cc1ccc(C(=O)NC2CC3CCCC(C2)N3Cc2ccccc2)cc1 (configuration not stated) | n | n | n | n | n
CCCCCCCC(=O)N/N=C(\C)c1ccc(N)cc1 | x | n | n | n | x
Cc1ccc(-n2nnnc2CN2CCCCC2)cc1 | n | n | n | 38 | n
CCCCNC(=O)CSc1nnc(C)c2c(C)n(-c3ccccc3)nc12 | x | n | n | x | x
CC1CCc2cc(F)ccc2N1S(=O)(=O)c1ccc(Cl)nc1 (configuration not stated) | n | n | n | 35.4 | n
COc1cccc(CN2CCC(C(=O)N3CCN(Cc4ccc5c(c4)OCO5)CC3)CC2)c1 | n | n | n | n | n
COc1cc2c(cc1OC)CN(C(=O)Nc1ccccc1Cl)CC2 | n | n | n | 34.7 | n
COc1ccc(C2=NN(C(=O)CSc3nc(=O)n4cccc(C)c4n3)C(c3ccc(C)cc3)C2)cc1 (configuration not stated) | n | n | n | 34 | n
COc1ccc(CNC(=S)Nc2ccc(F)c(Cl)c2)cc1 | n | n | n | 68.2 | n
CCN(CCCNC(=O)CN1N=C(c2ccc(OC)cc2)CCC1=O)c1cccc(C)c1 | x | n | x | x | x
CCc1ccc(NC(=O)CSc2nc3ncccc3[nH]2)cc1 | x | n | n | x | x
C[C@H](NC(=O)c1nc[nH]c1C(=O)N[C@@H](C)c1ccccc1)c1ccccc1 | n | n | n | n | n
Fc1cccc(-c2cc3nc4c(c(N5CCC6(CC5)OCCO6)n3n2)CCCC4)c1 | n | n | 32 | n | n
COc1cccc(NC(=O)CSc2nc3c(c(-c4ccco4)c2C#N)CCCC3)c1 | n | n | 42 | n | n
O=C1CC(N2CCN(c3cccc(C(F)(F)F)c3)CC2)C(=O)N1c1ccccc1F (configuration not stated) | n | n | n | 33 | n
Cc1ccc(CN2CCCNC2=O)cc1 | n | x | x | x | n
O=C(NC1CC2CCCC(C1)N2Cc1ccccc1)C1CCCCC1 (configuration not stated) | n | n | n | n | n
c1ccc(CNc2ccccn2)cc1 | n | n | n | n | n
Cc1cccc(N2CCN(CC(O)COc3ccc(Cl)cc3)CC2)c1 (configuration not stated) | n | n | n | 58 | n
